According to PubChem BioAssay:
“And” between values parts separate entries of the source, which are not always exact repeats. Identical values can stand only once. The source made the active and inactive calls. Cut-off read from the data, not from the text of the source, unless noted: active = parasite load remaining mostly below about 12% (no sharp cut-off); inactive = mostly above about 10%.

Columns and labels:
[1] = P. berghei load reduction in hepatocytes – cell-based, HepG2, luciferase luminescence, HepG2 viability, primary screen (AID 624349);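 note: 100% = mean of DMSO negative control wells on the same plate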; conditions: P. berghei liver stage in HepG2, luciferase luminescence, concentration not given here; parasite load remaining: stronger effect = lower value; viability: measured here: HepG2 viability without parasites
[2] = test system: Hepatitis C virus NS3 helicase; assay: blockers of NS3h binding to ssDNA – biochemical, fluorescence polarization, LOPAC1280 library, primary screen (AID 687035; in the data active = inhibition above about 37%); conditions: Purified HCV NS3 helicase, Cy5-dT15 ssDNA binding fluorescence polarization; stronger effect = higher value; concentration not given here
[3] = compounds altering Cy5-DNA-NS3h complex signal – biochemical, LOPAC1280, artefact control for HCV NS3 helicase inhibitor project (AID 687037; call rule not given here); conditions: Cy5-DNA-NS3h complex fluorescence interference counterscreen
[4] = Wnt pathway potentiators raising nuclear beta-catenin – imaging, WNT3A-conditioned medium, mouse C2C12, NPC library, primary screen (AID 1117326; in the data active = nuclear beta-catenin stimulation mostly above about 4.2%, no sharp cut-off; inactive = mostly below about 10%); conditions: stronger effect = higher value
[5] = stimulators of insulin release from INS-1E, primary screen, cell-based, 5 mM glucose, NPC library (AID 1117329;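 active = compound raises insulin release from rat beta cells at 5 mM glucose, no numeric limit stated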); conditions: rat INS-1E insulin secretion, at 10 µM, stronger effect = higher value
[6] = growth inhibition of GSK3B-pretreated HCT116 cells – cell-based, CellTiter-Glo, 0.2 to 20 µM (AID 1117336;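 active = compounds lowering colon cancer cell viability after pretreatment blocking the GSK3B kinase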); conditions: HCT116 viability after GSK3B inhibitor, at 20 µM, stronger effect = higher value
[7] = inhibition of endothelial tube formation, primary screen, imaging, VEGF stimulated, CD31 staining, tube area, NPC library (AID 1117340;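 active = compound that reduces growth-factor-driven endothelial tube area in a mixed cell culture, no cutoff stated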); conditions: VEGF-stimulated ADSC/ECFC co-culture, at 10 µM, stronger effect = higher value
[8] = GLP1 release stimulators, primary, NCI-H716, NPC library (AID 1117341;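 active = compound raises GLP1 secretion from the human gut endocrine cells, with no numeric limit stated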); conditions: NCI-H716 cells, at 10 µM, stronger effect = higher value
[9] = HCT116 colon cancer cell growth inhibition, primary screen, CellTiter-Glo luminescence, NPC library (AID 1117342;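 active = compounds that lower survival of HCT116 colon cancer cells in the luminescence readout, no numeric limit stated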); conditions: at 20 µM (top of the series)
[10] = reduced SW480 viability measured with CellTiter-Glo, NPC library, primary (AID 1117343;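 active = compounds that lower viability of the colon cancer cells in the luminescence readout, with no numeric limit stated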); conditions: CellTiter-Glo luminescence; at 20 µM (top of the series)
[11] = NPC library primary testing for decreased DLD-1 cell viability via CellTiter-Glo (AID 1117346;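 active = compounds that lower survival of DLD-1 colon cancer cells in the luminescence readout, no cutoff given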); conditions: DLD-1 viability, CellTiter-Glo luminescence; at 20 µM (top of the series)
[12] = biological target: 6-phosphogluconate dehydrogenase, decarboxylating (Homo sapiens) (UniProt P52209); assay: inhibition of human phosphogluconate dehydrogenase – biochemical, recombinant enzyme, NADPH absorbance, primary screen (AID 1159550;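 active = at least 20% inhibition of 6-phosphogluconate dehydrogenase activity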); conditions: recombinant 6PGD, NADPH absorbance 341 nm; at 10 µM; stronger effect = higher value
Sequence of 6-phosphogluconate dehydrogenase, decarboxylating (Homo sapiens) (P52209 whole entry, looked up): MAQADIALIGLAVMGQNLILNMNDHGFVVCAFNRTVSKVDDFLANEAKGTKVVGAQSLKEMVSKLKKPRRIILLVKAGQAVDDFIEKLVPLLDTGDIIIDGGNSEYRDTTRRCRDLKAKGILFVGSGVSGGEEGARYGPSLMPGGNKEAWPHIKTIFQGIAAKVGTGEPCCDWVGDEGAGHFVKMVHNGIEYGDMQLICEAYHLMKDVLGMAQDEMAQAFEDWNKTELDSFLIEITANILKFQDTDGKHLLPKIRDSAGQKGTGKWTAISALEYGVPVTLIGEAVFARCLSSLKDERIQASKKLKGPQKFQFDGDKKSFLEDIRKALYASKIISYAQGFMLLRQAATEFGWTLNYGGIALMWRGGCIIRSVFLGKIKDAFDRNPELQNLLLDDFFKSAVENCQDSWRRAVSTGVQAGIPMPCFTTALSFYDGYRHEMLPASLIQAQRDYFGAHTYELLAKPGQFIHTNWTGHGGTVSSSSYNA

Clc1ccc(C(c2ccccc2Cl)C(Cl)Cl)cc1 (configuration not stated)
80.1%: viability [1]
inactive: parasite load remaining [1] 2.27% | inhibition [2] -4% | fluorescence ratio (interference) [3] 0.9 | nuclear beta-catenin stimulation ([4]; at 10 µM) 4.5% | insulin secretion stimulation [5] 1.4% | viability decrease [6] 46.6% | tube area decrease [7] 6.6% | GLP1 secretion stimulation [8] 15.5% | inhibition [12] 5.07%
active: inhibition of viability [9] 88.6% | viability decrease (inhibition) [10] 84.4% | viability decrease (inhibition) [11] 99.5%
0.2%: nuclear beta-catenin stimulation ([4]; stimulation, at 2 µM)

Nc1ccc(S(=O)(=O)Nc2ccnn2-c2ccccc2)cc1
-0.2%: nuclear beta-catenin stimulation ([4]; stimulation, at 2 µM)
inactive: parasite load remaining [1] 33% and 120% and 106% | inhibition [2] 1% | fluorescence ratio (interference) [3] 1 | nuclear beta-catenin stimulation ([4]; at 10 µM) 0.1% | insulin secretion stimulation [5] -1.3% | viability decrease [6] -8.8% | tube area decrease [7] -4.8% | GLP1 secretion stimulation [8] 3.3% | inhibition of viability [9] -9.2% | viability decrease (inhibition) [10] 6.4% | viability decrease (inhibition) [11] -3.95% | inhibition [12] -9.54%
49.4% and 69.4% and 93.2%: viability [1]

O=NN(CCCl)C(=O)NCCCl
1.3%: nuclear beta-catenin stimulation ([4]; stimulation, at 2 µM)
104%: viability [1]
inactive: parasite load remaining [1] 30.7% | inhibition [2] -4% | fluorescence ratio (interference) [3] 1 | nuclear beta-catenin stimulation ([4]; at 10 µM) 4.9% | insulin secretion stimulation [5] -0.1% | viability decrease [6] -5.7% | tube area decrease [7] 23.1% | GLP1 secretion stimulation [8] 2.2% | inhibition of viability [9] -16.5% | viability decrease (inhibition) [10] 18.8% | viability decrease (inhibition) [11] -24.6% | inhibition [12] 0.0871%

NNc1nncc2ccccc12
-1.5%: nuclear beta-catenin stimulation ([4]; stimulation, at 2 µM)
72.8% and 96.1% and 95%: viability [1]
inactive: parasite load remaining [1] 83.7% and 102% and 72.4% | inhibition [2] -3% | fluorescence ratio (interference) [3] 1 | nuclear beta-catenin stimulation ([4]; at 10 µM) -0.9% | insulin secretion stimulation [5] -1.2% | viability decrease [6] -10.3% | tube area decrease [7] 5.9% | GLP1 secretion stimulation [8] 5.2% | inhibition of viability [9] 4.9% | viability decrease (inhibition) [10] 4.9% | viability decrease (inhibition) [11] -2.1% | inhibition [12] 15.4%

O=C(O)CCCCCCCC(=O)O
69% and 83.5%: viability [1]
inactive: parasite load remaining [1] 102% and 78.4% | inhibition [2] 0% | fluorescence ratio (interference) [3] 0.9 | nuclear beta-catenin stimulation ([4]; at 10 µM) 0.3% | insulin secretion stimulation [5] 0.4% | viability decrease [6] -10.2% | tube area decrease [7] 2.7% | GLP1 secretion stimulation [8] -4.7% | inhibition of viability [9] -4.13% | viability decrease (inhibition) [10] 15% | viability decrease (inhibition) [11] -3.7% | inhibition [12] -2.42%
-0.5%: nuclear beta-catenin stimulation ([4]; stimulation, at 2 µM)

CC(=O)O[C@]1(C(C)=O)CC[C@H]2[C@@H]3C=C(Cl)C4=CC(=O)[C@@H]5C[C@@H]5[C@]4(C)[C@H]3CC[C@@]21C
inactive: parasite load remaining [1] 8.85% | inhibition [2] -1% | fluorescence ratio (interference) [3] 0.9 | nuclear beta-catenin stimulation ([4]; at 10 µM) 1.2% | insulin secretion stimulation [5] -1.4% | viability decrease [6] 16% | tube area decrease [7] 10.1% | GLP1 secretion stimulation [8] 1.2% | inhibition of viability [9] 29.2% | viability decrease (inhibition) [10] 48.9% | viability decrease (inhibition) [11] -4.3% | inhibition [12] -7.53%
69%: viability [1]
1.7%: nuclear beta-catenin stimulation ([4]; stimulation, at 2 µM)

CO[C@@]1(NC(=O)CSCC#N)C(=O)N2C(C(=O)O)=C(CSc3nnnn3C)CS[C@@H]21
102%: viability [1]
inactive: parasite load remaining [1] 86% | inhibition [2] -5% | fluorescence ratio (interference) [3] 1 | nuclear beta-catenin stimulation ([4]; at 10 µM) 0.4% | insulin secretion stimulation [5] -1.4% | viability decrease [6] -2.9% | tube area decrease [7] -0.3% | GLP1 secretion stimulation [8] -2.4% | inhibition of viability [9] -6.4% | viability decrease (inhibition) [10] -7.4% | viability decrease (inhibition) [11] -14.4% | inhibition [12] -6.33%
0.7%: nuclear beta-catenin stimulation ([4]; stimulation, at 2 µM)

CC(CN(C)C)CN1c2ccccc2CCc2ccccc21 (configuration not stated)
-0.7%: nuclear beta-catenin stimulation ([4]; stimulation, at 2 µM)
inactive: parasite load remaining [1] 54.2% and 101% and 48.3% | inhibition [2] -4% | fluorescence ratio (interference) [3] 1 | nuclear beta-catenin stimulation ([4]; at 10 µM) -1.5% | insulin secretion stimulation [5] 2.4% | viability decrease [6] -139% | tube area decrease [7] 13.4% | GLP1 secretion stimulation [8] 4.5% | viability decrease (inhibition) [11] 1.5% | inhibition [12] 13.6%
active: inhibition of viability [9] 55.4% | viability decrease (inhibition) [10] 136%
103% and 83.8% and 93.4%: viability [1]

CO/N=C1\CN(c2nc3c(cc2F)c(=O)c(C(=O)O)cn3C2CC2)CC1CN (configuration not stated)
85.7% and 106%: viability [1]
3.4%: nuclear beta-catenin stimulation ([4]; stimulation, at 2 µM)
inactive: parasite load remaining [1] 155% and 46.4% | nuclear beta-catenin stimulation ([4]; at 10 µM) 4.1% | insulin secretion stimulation [5] 3% | viability decrease [6] -23.6% | tube area decrease [7] -6.9% | GLP1 secretion stimulation [8] 1.1% | inhibition of viability [9] -15% | viability decrease (inhibition) [10] -14.7% | viability decrease (inhibition) [11] -7.2% | inhibition [12] 2.88%

CCCCC1C(=O)N(c2ccccc2)N(c2ccccc2)C1=O
73% and 101% and 70.5%: viability [1]
inactive: parasite load remaining [1] 85.8% and 69.9% and 33.4% | inhibition [2] -4% | fluorescence ratio (interference) [3] 1 | nuclear beta-catenin stimulation ([4]; at 10 µM) -2% | insulin secretion stimulation [5] -1.7% | viability decrease [6] -11.7% | tube area decrease [7] 0.7% | GLP1 secretion stimulation [8] -3.3% | inhibition of viability [9] 9.25% | viability decrease (inhibition) [10] 13.6% | viability decrease (inhibition) [11] -12.9% | inhibition [12] 1.47%
-0.9%: nuclear beta-catenin stimulation ([4]; stimulation, at 2 µM)

C=Cc1c(C)c2cc3[nH]c(cc4nc(cc5nc(cc1[nH]2)C(C)=C5CCC(=O)O)C(CCC(=O)O)=C4C)c(C)c3C=C
active: inhibition [2] 140% | fluorescence ratio (interference) [3] 2 | GLP1 secretion stimulation [8] 117% | inhibition of viability [9] 73.5% | viability decrease (inhibition) [10] 120% | viability decrease (inhibition) [11] 93%
65.3%: viability [1]
0.1%: nuclear beta-catenin stimulation ([4]; stimulation, at 2 µM)
inactive: parasite load remaining [1] 108% | nuclear beta-catenin stimulation ([4]; at 10 µM) -3.7% | insulin secretion stimulation [5] -1.6% | viability decrease [6] 37.8% | tube area decrease [7] -597% | inhibition [12] 16.8%
